# MCF10A rereplic – DNA re-replication induction in MCF 10a cells | MCF 10A DNA re-replication, Hoechst nuclear intensity, 48 h | Potency, µM (top dose mostly 46.1 µM), without a hit: top-dose activity, positive = re-replication, most hits filed as activators | 350,000 compounds, 2.9% hits | AID 624296; note: % of control where 0% means no effect; nearly all actives have a fitted effect of over 50% in size
# Mito fusion act – blocks mitochondrial division or promotes mitochondrial fusion; S. cerevisiae fusion-defective mutant growth rescue, CellTiterGlo 48 h; Potency, µM (top dose mostly 46.1 µM), inactives show at the top dose growth rescue (activation), most hits filed as activators; 320,000 compounds, 0.23% hits; AID 485298; note: % of control where 0% means no effect; nearly all actives have a fitted effect of over 45% in size
#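 Read-out: ATP-based luminescence (CellTiterGlo, 10 min ambient) reporting growth of fusion-defective ts yeast after 48 hours at 37C on glycerol/ethanol YPEG medium in the presence of compound.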
# AT treatment – potential ataxia-telangiectasia treatments restoring KAP-1 phosphorylation | F2112 A-T fibroblasts, KAP-1 phosphorylation AlphaLISA; neocarzinostatin DNA damage 30 min before lysis | Potency, µM (series often up to 57.5 µM), without a hit: at the top dose activation, most hits filed as activators | 320,000 compounds, 0.19% hits; note: % of control where 0% means no effect; nearly all actives have a fitted effect of over 45% in size
#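 ATM-like activity read as KAP-1 phosphorylation via AlphaLISA donor/acceptor antibody pairs after lysis and 6 hr at 25C. Cells were ATM-null patient fibroblasts (F2112, hTERT), dosed 60 min, then exposed to the DSB inducer NCS for 30 min.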
# SW480 rerep – inducers of DNA re-replication in SW480 colon cancer cells; SW480 DNA re-replication, Hoechst DNA content imaging, 48 h; 340,000 compounds, 1.8% hits; AID 624297; Potency, µM (highest dose often 46.1 µM), without a hit: at the top dose re-replication activation, usual class: activators; note: % of control where 0% means no effect; nearly all actives have a fitted effect of over 55% in size
#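 DNA re-replication was detected as more nuclei of elevated Hoechst intensity after 48 hr exposure to compound (23 nL pinned per well of 250 cells).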
# Integrin act MD – activates integrin-mediated alleviation for muscular dystrophy; alpha7betagal myoblasts, beta-gal FDG fluorescence, 48 h; Potency, µM (highest dose often 38.3 µM), for inactives: at the highest dose activation, hits mostly activators; 350,000 compounds, 0.064% hits; AID 624291;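 note: 100% = response of the positive control SU9516; nearly all actives have a fitted effect of over 60% in size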
#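 alpha7betagal+/- myoblasts (passage 13, 250/well) treated 48 h at 37C with compounds at 1:260 dilution of DMSO stock. Lysed, then beta-galactosidase activity read as FDG fluorescence (ex 480/em 540) after 30 min, with pre-read for autofluorescence.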
# The depositor's hits bear a star; ? = inconclusive; . = no result shown; [ ] = another dose, or the depositor's remark. This is a sample that favours compounds with a hit; in the whole collection about 4.2% have one here. Calls come from the whole dose curve; as a rule, active = well fitted activation curve with a large enough effect; inconclusive = small, poorly fitted or top-dose-only effect; inactive = no such curve, though single readings can be large or run the other way. Potency is the fitted concentration of half-maximal effect.
SMILES,MCF10A rereplic,Mito fusion act,AT treatment,SW480 rerep,Integrin act MD
O=C(C1=C[C@H](c2csc3ccccc23)C[C@H](OCc2ccc(CO)cc2)O1)N1CCCCCCC1,23.1µM*,.,.,1.4%,-1.4%
CC(C)(C)C(=O)/C(=C/c1ccncc1)n1cncn1,?,-21.4%,29.0%,?,-15.3%
O=[N+]([O-])c1ccc(NN=Cc2ccco2)nc1,27.0%,.,.,5.0%,-12.6%
CCOC(=O)C1=C(O)/C(=C/c2ccc(-c3ccccc3C(=O)O)o2)SC1=Nc1ccc(C)cc1,13µM*,-6.7%,3.1%,?,-38.4%
CC(C)C[C@H](NC(=O)c1nc[nH]c1C(=O)NC1CCN(C(=O)OC(C)(C)C)CC1)C(=O)OCc1ccccc1,?,13.9%,-25.7%,10.0%,-35.6%
Cc1cccc(N(CC(=O)N2CCc3ccccc3C2)S(C)(=O)=O)c1C,-2.2%,5.2%,-2.2%,24.6%,6.0%
CC(=O)C1=C(O)C(=O)N(c2cccnc2)C1c1ccc(Cl)cc1 (stereo not drawn),-0.3%,5.8%,2.0%,0.5%,14.3%
COc1ccc(NC(=O)c2cccnc2)c([N+](=O)[O-])c1,?,-5.2%,-3.3%,16.4µM*,2.5%
CCOc1cc2nc(-c3ccc(OC)c(OC)c3)nc(N3CC(C)OC(C)C3)c2cc1OC (stereo not drawn),.,1.4%,-2.9%,.,.
O=C(Nc1ccc(Cl)cc1)Nc1nc(-c2sccc2Br)cs1,11.4%,4.3%,11.6%,21.1%,-27.3%
COC1=C(Nc2ccc(OC)cc2)C(=O)C(OC)=C(Nc2ccc(OC)cc2)C1=O,-1.6%,.,.,0.4%,-9.9%
O=C(CC1C(=O)NCCN1Cc1ccccc1C(F)(F)F)NCCN1CCOCC1 (stereo not drawn),-1.0%,-14.2%,5.6%,-6.9%,0.0%
Cc1ccc(-c2cc3nc(-c4ccccc4)cc(N4CCC5(CC4)OCCO5)n3n2)cc1,?,?,35.9%,18.4µM*,2.6%
Cc1ccccc1OCCc1c(C)[nH]c(=S)[nH]c1=O,?,-0.8%,0.8%,3.66µM*,-27.0%
CCOC(=O)c1sc(=N)n(-c2ccc(OC)cc2)c1C,12.0%,-2.5%,2.5%,1.6%,2µM*
COc1ccc(C(=O)NCc2ccc3c(c2)OCO3)c(OC)c1,?,-1.3%,-15.5%,-35.0%,0.8%
Nc1ccc(S(=O)(=O)c2ccc(N)nc2)cc1,-24.0%,.,.,-2.7%,9.0%
CCN(CC)CCOC(=O)c1ccc(NC(=O)c2cn(-c3ccccc3)nc2-c2cccs2)cc1,20.6µM*,-19.9%,-3.8%,-8.3%,-68.7%
CC1=C(/C=C/C(C)=C\C=C\C(C)=C\C=C\C=C(C)\C=C\C=C(C)\C=C\C2=C(C)C[C@@H](O)CC2(C)C)C(C)(C)C[C@H](O)C1,?,.,.,12.5%,.
Cn1c(N2CCN(C(c3ccccc3)c3ccccc3)CC2)nc2ccccc21,23.1µM*,-6.3%,-14.0%,?,-11.4%
CCOC(=O)c1c(NC(=O)C2C3C=CC(CC3)C2C(=O)O)sc(C)c1CC (stereo not drawn),?,7.08µM*,2.9%,-4.4%,-13.3%
COc1cc2c(cc1OC)-c1cc(NC3CCCC3)nc(=O)n1CC2,2.2%,-2.1%,-7.4%,-4.6%,-6.4%
CC1(C)CC[C@]2(CO)CC[C@]3(C)C(=CCC4[C@@]5(C)CC[C@H](O)[C@@](C)(CO)C5CC[C@]43C)[C@@H]2C1 (stereo partly drawn),10.3µM*,.,-5.4%,7.3%,26.1%
COc1ccc(-c2cc(C(F)(F)F)n3nc(C(=O)NCCCN4CCOCC4)cc3n2)cc1,?,-4.6%,-0.8%,8.2µM*,-1.5%
CCOC(=O)CN1C(=O)CC(c2ccc([N+](=O)[O-])cc2)C1=O (stereo not drawn),0.0%,-0.4%,-1.6%,-25.3%,0.2%
SMILES,MCF10A rereplic,Mito fusion act,AT treatment,SW480 rerep,Integrin act MD
O=[N+]([O-])c1ccc(N/N=C\c2cccnc2)nc1,-0.5%,-2.2%,3.0%,-69.4%,?
Cc1cc(C)cc(NC(=O)Cn2nnc(C(=O)NCc3ccc(F)cc3)c2N)c1,?,4.2%,-1.4%,29.1µM*,-28.1%
O=C1c2cccc(OCc3ccc(F)cc3)c2CCN1Cc1ccc(F)cc1,20.6µM*,?,1.1%,7.7%,-27.7%
COc1ccc(/C=N/OCC(=O)N=Nc2c(O)[nH]c3ccc(Br)cc23)cc1,23.9%,-1.0%,-5.1%,1.0%,0.0%
COCCCn1c(=N)c(C(=O)NC2CCCCC2)cc2c(=O)n3ccccc3nc21,3.26µM*,0.1%,3.0%,5.17µM*,-7.0%
N#CC(C#N)=C1C=CC=CN1/C(=C\c1ccccc1Cl)C(=O)c1ccccc1,6.51µM*,-3.4%,?,9.2µM*,-40.3%
CC(=O)OC[C@]12CC[C@H]3[C@@](C)(CC[C@H]4C(C)(C)CCC[C@]34C)[C@@H]1C[C@@H](C1=CC(=O)O[C@@H]1OC(C)=O)O2,.,.,-1.2%,.,.
CCOc1cc(C(=S)N2CCOCC2)ccc1OC,13µM*,-1.1%,3.5%,1.0%,21.5%
COc1ccccc1[C@@H]1C(c2cccc(C)c2)=NN(c2ccccc2)[C@H]1C(=O)N1CCOC1=O,?,?,30.7%,14.6µM*,13.8%
Cc1ccc(NC(=O)C2CCCN2C(=O)NC2CCCCC2)cc1F (stereo not drawn),-22.4%,-3.8%,-2.9%,-21.6%,20.1%
NC(=O)c1ccccc1OCC(=O)N1CCC(Cc2ccccc2)CC1,1.0%,3.8%,3.6%,?,-7.8%
CCC(C(=O)Nc1ccon1)c1ccccc1 (stereo not drawn),6.8%,-3.5%,11.0%,6.7%,24.6%
Cc1ccnc(NC(=O)c2ccc(S(=O)(=O)NCc3ccco3)cc2)c1,?,7.0%,-10.5%,?,4.2%
COc1cc(CNc2ccc(N3CCN(C(C)=O)CC3)cc2)ccc1OCc1ccc(F)cc1,10.3µM*,0.9%,-2.7%,1.0%,-8.9%
O=C(CSc1ccc(Br)cc1)Nc1cccc(S(=O)(=O)N2CCOCC2)c1,?,-3.6%,2.1%,1.8%,14.2%
COCCNC(=O)CSC1=N/C(=C/c2ccc(Cl)c(Cl)c2)C(=O)N1c1ccccc1F,9.2µM*,6.9%,-0.8%,?,-5.4%
Cc1nc(N2CCN(S(=O)(=O)c3ccccc3)CC2)c2c3c(sc2n1)CC(C)CC3 (stereo not drawn),5.5%,-0.2%,-0.7%,-5.4%,8.3%
CC[C@]12c3[nH]c4cc(-c5ccco5)ccc4c3CCN1C(=O)[C@@H](CC(=O)NC(C)(C)C)C[C@@H]2C(=O)N1CCN(C(=O)c2ccco2)CC1,-8.0%,.,-19.7%,7.5%[9.22 µM],15.1%
CCOC(=O)c1c(NC(=O)COc2ccccc2C#N)sc2c1CC(C)(C)NC2(C)C,?,0.6%,-1.8%,18.4µM*,-60.3%
Cc1sc2ncnc(SCC(=O)NCC3CCCO3)c2c1C (stereo not drawn),-4.3%,-4.8%,4.9%,-10.4%,-21.3%
N#CCC(=O)Nc1ccc(C(=O)OCc2ccccc2Oc2ccccc2)cc1,20.6µM*,-14.1%,0.0%,?,-3.0%
CC(C)(C)c1ccc(/C=N/OCC(=O)NCc2ccc(F)cc2)cc1,?,-4.6%,3.6%,20.6µM*,6.0%
O=S(=O)(NCC(c1ccco1)N1CCc2ccccc2C1)c1ccc(Br)cc1 (stereo not drawn),4.11µM*,?,.,-461.3%,?
CCC1(c2ccccc2)C(=O)N(C(=O)OC(C)(C)C)N1C(=O)OC(C)(C)C (stereo not drawn),-2.7%,-8.4%,0.7%,-1.8%,1.3%
Cn1nnnc1SCC(=O)Nc1cc(C(C)(C)C)nn1-c1ccccc1,-0.5%,0.0%,0.5%,-6.1%,3.3%

# Source: PubChem (National Center for Advancing Translational Sciences (NCATS))
